According to PubChem BioAssay AID1159580 (chemical genetic matrix, 2015):
“And” between values parts separate entries of the source, which are not always exact repeats. Identical values can stand only once. Screen size: about 5,500 compounds; about 2,000 (36%) were called active. Inconclusive results (about 18%) are left out. Rule as the data show it: active = normalized growth mostly below about 0.91 (no sharp cut-off); inconclusive = no clear call, values can overlap the other calls; inactive = mostly above about 0.92. The list shows a part of the results.

Assay: chemical genetic growth profiling, strain panel (AID 1159580);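 also: tested at 20 µM; growth read once vehicle control cultures reached saturation at 30 °C; 1 = growth at the plate median or of vehicle wells; lower values mean less growth of the strain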
Conditions: S. cerevisiae deletion strains, growth OD

Measured: normalized growth

OCCN1C[C@@H](O)[C@@H](O)C(O)C1CO (stereo partly specified)
inactive: locus YAL013W, strain DEP1, stronger effect = lower value 1.02 | locus YAL021C, strain ccr4, stronger effect = lower value 0.993 | locus YAL026C, strain drs2, stronger effect = lower value 1.02 | locus YAL030W, strain snc1, stronger effect = lower value 0.999 | locus YBL061C, strain skt5, stronger effect = lower value 1.01 | locus YBR009C, strain hhf1, stronger effect = lower value 1 | locus YBR021W, strain FUR4, stronger effect = lower value 1.01 | locus YBR023C, strain chs3, stronger effect = lower value 1 | locus YBR171W, strain sec66, stronger effect = lower value 1.01 | locus YBR229C, strain ROT2, stronger effect = lower value 1.02 | locus YBR231C, strain swc5, stronger effect = lower value 1.01 | locus YBR279W, strain paf1, stronger effect = lower value 1.01 | locus YCL011C, strain gbp2, stronger effect = lower value 0.996 | locus YCL016C, strain dcc1, stronger effect = lower value 0.993 | locus YCL029C, strain bik1, stronger effect = lower value 1 | locus YCL069W, strain vba3, stronger effect = lower value 0.991 | locus YCR088W, strain abp1, stronger effect = lower value 0.997 | locus YDL005C, strain med2, stronger effect = lower value 1.01 | locus YDL035C, strain GPR1, stronger effect = lower value 1.01 | locus YDL040C, strain nat1, stronger effect = lower value 1 | locus YDL074C, strain BRE1, stronger effect = lower value 1.03 | locus YDL101C, strain DUN1, stronger effect = lower value 1.01 | locus YDL134C, strain PPH21, stronger effect = lower value 1.02 | locus YDL185W, strain tfp1, stronger effect = lower value 0.994 | locus YDL192W, strain arf1, stronger effect = lower value 1 | locus YDR001C, strain nth1, stronger effect = lower value 1 | locus YDR069C, strain doa4, stronger effect = lower value 1.01 | locus YDR101C, strain arx1, stronger effect = lower value 1.01 | locus YDR137W, strain rgp1, stronger effect = lower value 1.01 | locus YDR150W, strain NUM1, stronger effect = lower value 1.02 | locus YDR159W, strain sac3, stronger effect = lower value 1.01 | locus YDR162C, strain NBP2, stronger effect = lower value 1.01 | locus YDR195W, strain ref2 0.992 | locus YDR297W, strain sur2, stronger effect = lower value 1.01 | locus YDR318W, strain mcm21, stronger effect = lower value 1 | locus YDR334W, strain swr1, stronger effect = lower value 1.01 | locus YDR335W, strain msn5, stronger effect = lower value 0.992 | locus YDR388W, stronger effect = lower value 1 | locus YDR392W, strain spt3, stronger effect = lower value 0.989 | locus YDR502C, strain sam2, stronger effect = lower value 1 | locus YEL003W, strain gim4, stronger effect = lower value 1.01 | locus YEL037C, strain rad23, stronger effect = lower value 1 | locus YEL061C, strain CIN8 (second series), stronger effect = lower value 0.989 | locus YEL061C, strain CIN8, stronger effect = lower value 1.02 | locus YER015W, strain faa2, stronger effect = lower value 1.01 | locus YER016W, strain bim1, stronger effect = lower value 0.983 | locus YER110C, stronger effect = lower value 0.993 | locus YER111C, strain swi4, stronger effect = lower value 1.02 | locus YER155C, strain BEM2 (second series), stronger effect = lower value 1.01 | locus YER155C, strain BEM2, stronger effect = lower value 1.01 | locus YER167W, strain BCK2, stronger effect = lower value 1.02 | locus YFR010W, strain ubp6, stronger effect = lower value 1.01 | locus YGL078C, strain dbp3, stronger effect = lower value 1.01 | locus YGL086W, strain mad1, stronger effect = lower value 1 | locus YGL167C, strain pmr1, stronger effect = lower value 1.01 | locus YGL173C, strain kem1, stronger effect = lower value 1.02 | locus YGL227W, strain vid30, stronger effect = lower value 1.01 | locus YGL240W, strain doc1, stronger effect = lower value 1.01 | locus YGL248W, strain PDE1, stronger effect = lower value 1.01 | locus YGL253W, strain hxk2, stronger effect = lower value 1 | locus YGR078C, strain PAC10, stronger effect = lower value 1.04 | locus YGR135W, strain pre9, stronger effect = lower value 1 | locus YGR229C, strain SMI1, stronger effect = lower value 1.02 | locus YGR252W, strain gcn5, stronger effect = lower value 0.969 | locus YHR013C, strain ard1, stronger effect = lower value 0.988 | locus YHR027C, strain rpn1, stronger effect = lower value 1.01 | locus YHR030C, strain SLT2, stronger effect = lower value 1.02 and 1.01 | locus YHR079C, strain IRE1 (second series), stronger effect = lower value 1.01 | locus YHR079C, strain IRE1, stronger effect = lower value 1 | locus YHR094C, strain hxt1, stronger effect = lower value 1.01 | locus YHR129C, strain ARP1, stronger effect = lower value 1.01 | locus YHR142W, strain chs7, stronger effect = lower value 0.984 | locus YHR200W, strain rpn10, stronger effect = lower value 1 | locus YIL066C, strain RNR3, stronger effect = lower value 1.02 | locus YIL073C, strain SPO22, stronger effect = lower value 1.03 | locus YIL125W, strain kgd1, stronger effect = lower value 1 | locus YIR030C, strain dcg1, stronger effect = lower value 1.01 | locus YJL092W, strain hpr5, stronger effect = lower value 1 | locus YJL095W, strain BCK1 (second series), stronger effect = lower value 1.01 | locus YJL095W, strain BCK1, stronger effect = lower value 1.02 and 1.01 | locus YJL115W, strain asf1, stronger effect = lower value 1.02 | locus YJL129C, strain trk1, stronger effect = lower value 0.997 | locus YJL134W, strain LCB3, stronger effect = lower value 1.01 | locus YJL154C, strain vps35, stronger effect = lower value 0.994 | locus YJL164C, strain tpk1, stronger effect = lower value 0.996 | locus YJL166W, strain qcr8, stronger effect = lower value 1.01 | locus YJL168C, strain set2, stronger effect = lower value 1 | locus YJL187C, strain SWE1 (second series), stronger effect = lower value 1.02 | locus YJR043C, strain POL32, stronger effect = lower value 1 | locus YJR066W, strain TOR1, stronger effect = lower value 0.962 | locus YJR075W, strain HOC1, stronger effect = lower value 1.01
